In PubChem BioAssay AID1159580 (chemical genetic matrix, 2015):
Among all 5,500 compounds or so, about 2,000 (36%) were called active. Another 18% or so got no clear call; they are omitted. No stated cut-off is given here; in the data, active means normalized growth mostly below about 0.91 (no sharp cut-off); inconclusive means no clear call, values can overlap the other calls; inactive means mostly above about 0.92. This is one part of the list.

Assay: chemical genetic growth profiling, strain panel (AID 1159580);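 further: tested at 20 µM; growth read once vehicle control cultures reached saturation at 30 °C; 1 = growth at the plate median or of vehicle wells; lower values mean less growth of the strain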
Details: growth OD

Measured: normalized growth

COC(=O)[C@@]1(C)CCC[C@]2(C)c3ccc(O)c(C(C)C)c3CCC12 (stereo partly specified)
inactive: S. cerevisiae deletion strains, locus YKL068W, active compounds read low 0.979 | S. cerevisiae deletion strains, locus YKR026C, strain gcn3, active compounds read low 0.978 | S. cerevisiae deletion strains, locus YKR091W, strain srl3, active compounds read low 0.976 | S. cerevisiae deletion strains, locus YLL001W, strain dnm1, active compounds read low 0.937 | S. cerevisiae deletion strains, locus YLL041C, strain sdh2, active compounds read low 0.965 | S. cerevisiae deletion strains, locus YLR102C, strain apc9, active compounds read low 0.95 | S. cerevisiae deletion strains, locus YLR357W, strain rsc2, active compounds read low 1 | S. cerevisiae deletion strains, locus YLR370C, strain arc18, active compounds read low 1.01 | S. cerevisiae deletion strains, locus YLR384C, strain iki3, active compounds read low 0.998 | S. cerevisiae deletion strains, locus YMR058W, strain fet3, active compounds read low 0.919 | S. cerevisiae deletion strains, locus YMR078C, strain ctf18, active compounds read low 0.96 | S. cerevisiae deletion strains, locus YMR125W, strain sto1, active compounds read low 0.959 | S. cerevisiae deletion strains, locus YMR129W, active compounds read low 0.96 | S. cerevisiae deletion strains, locus YMR231W, strain pep5, active compounds read low 0.996 | S. cerevisiae deletion strains, locus YNL067W, strain RPL9B, active compounds read low 0.903 | S. cerevisiae deletion strains, locus YNL248C, strain rpa49, active compounds read low 0.916 | S. cerevisiae deletion strains, locus YNL250W, strain rad50, active compounds read low 0.934 | S. cerevisiae deletion strains, locus YNL271C, strain bni1, active compounds read low 0.971 | S. cerevisiae deletion strains, locus YNL322C, strain KRE1 (second series), active compounds read low 0.985 | S. cerevisiae deletion strains, locus YNR049C, strain mso1, active compounds read low 0.964 | S. cerevisiae deletion strains, locus YOL012C, strain htz1 0.967 | S. cerevisiae deletion strains, locus YOR136W, strain idh2, active compounds read low 0.929 | S. cerevisiae deletion strains, locus YOR316C, strain cot1, active compounds read low 0.984 | S. cerevisiae deletion strains, locus YPL078C, strain atp4, active compounds read low 0.924 | S. cerevisiae deletion strains, locus YPR141C, strain kar3, active compounds read low 0.987
active: S. cerevisiae deletion strains, locus YJR066W, strain TOR1, active compounds read low 0.689 | S. cerevisiae deletion strains, locus YKL009W, strain mrt4, active compounds read low 0.859 | S. cerevisiae deletion strains, locus YKL085W, strain MDH1 (second series), active compounds read low 0.522 | S. cerevisiae deletion strains, locus YKL085W, strain MDH1, active compounds read low 0.522 | S. cerevisiae deletion strains, locus YKL160W, strain elf1, active compounds read low 0.881 | S. cerevisiae deletion strains, locus YKR001C, strain vps1, active compounds read low 0.231 | S. cerevisiae deletion strains, locus YLL026W, active compounds read low 0.843 | S. cerevisiae deletion strains, locus YLR027C, strain aat2, active compounds read low 0.354 | S. cerevisiae deletion strains, locus YLR039C, strain RIC1, active compounds read low 0.245 | S. cerevisiae deletion strains, locus YLR058C, strain SHM2, active compounds read low 0.661 | S. cerevisiae deletion strains, locus YLR113W, strain HOG1, active compounds read low 0.284 | S. cerevisiae deletion strains, locus YLR221C, strain rsa3, active compounds read low 0.619 | S. cerevisiae deletion strains, locus YLR258W, strain gsy2, active compounds read low 0.786 | S. cerevisiae deletion strains, locus YLR262C, strain YPT6 (second series), active compounds read low 0.208 | S. cerevisiae deletion strains, locus YLR268W, strain sec22, active compounds read low 0.85 | S. cerevisiae deletion strains, locus YLR320W, strain mms22, active compounds read low 0.695 | S. cerevisiae deletion strains, locus YLR330W, strain CHS5, active compounds read low 0.662 | S. cerevisiae deletion strains, locus YLR342W, strain FKS1 (second series), active compounds read low 0.42 | S. cerevisiae deletion strains, locus YLR342W, strain FKS1, active compounds read low 0.596 | S. cerevisiae deletion strains, locus YLR371W, strain rom2, active compounds read low 0.444 | S. cerevisiae deletion strains, locus YLR418C, strain cdc73, active compounds read low 0.297 | S. cerevisiae deletion strains, locus YML016C, strain PPZ1, active compounds read low 0.889 | S. cerevisiae deletion strains, locus YML032C, strain rad52, active compounds read low 0.732 | S. cerevisiae deletion strains, locus YML120C, strain ndi1, active compounds read low 0.222 | S. cerevisiae deletion strains, locus YML124C, strain tub3, active compounds read low 0.922 | S. cerevisiae deletion strains, locus YMR205C, strain PFK2, active compounds read low 0.649 | S. cerevisiae deletion strains, locus YMR223W, strain ubp8, active compounds read low 0.828 | S. cerevisiae deletion strains, locus YMR263W, strain SAP30, active compounds read low 0.657 | S. cerevisiae deletion strains, locus YMR307W, strain GAS1, active compounds read low 0.509 | S. cerevisiae deletion strains, locus YNL071W, strain lat1, active compounds read low 0.684 | S. cerevisiae deletion strains, locus YNL153C, strain GIM3, active compounds read low 0.788 | S. cerevisiae deletion strains, locus YNL183C, strain NPR1, active compounds read low 0.715 | S. cerevisiae deletion strains, locus YNL209W, strain ssb2, active compounds read low 0.856 | S. cerevisiae deletion strains, locus YNL233W, strain BNI4, active compounds read low 0.563 | S. cerevisiae deletion strains, locus YNL298W, strain CLA4, active compounds read low 0.883 | S. cerevisiae deletion strains, locus YNL307C, strain MCK1, active compounds read low 0.502 | S. cerevisiae deletion strains, locus YNR052C, strain pop2, active compounds read low 0.629 | S. cerevisiae deletion strains, locus YOL147C, strain pex11, active compounds read low 0.681 | S. cerevisiae deletion strains, locus YOR001W, strain rrp6, active compounds read low 0.636 | S. cerevisiae deletion strains, locus YOR061W, strain CKA2, active compounds read low 0.859 | S. cerevisiae deletion strains, locus YOR069W, strain VPS5, active compounds read low 0.854 | S. cerevisiae deletion strains, locus YOR070C, strain gyp1, active compounds read low 0.693 | S. cerevisiae deletion strains, locus YOR080W, strain dia2, active compounds read low 0.715 | S. cerevisiae deletion strains, locus YOR083W, strain WHI5, active compounds read low 0.835 | S. cerevisiae deletion strains, locus YOR106W, strain vam3, active compounds read low 0.373 | S. cerevisiae deletion strains, locus YOR144C, strain elg1, active compounds read low 0.711 | S. cerevisiae deletion strains, locus YOR184W, strain ser1, active compounds read low 0.355 | S. cerevisiae deletion strains, locus YOR231W, strain MKK1, active compounds read low 0.575 | S. cerevisiae deletion strains, locus YOR265W, strain rbl2, active compounds read low 0.741 | S. cerevisiae deletion strains, locus YOR270C, strain vph1, active compounds read low 0.612 | S. cerevisiae deletion strains, locus YOR290C, strain snf2, active compounds read low 0.776 | S. cerevisiae deletion strains, locus YPL051W, strain arl3, active compounds read low 0.539 | S. cerevisiae deletion strains, locus YPL055C, strain LGE1, active compounds read low 0.403 | S. cerevisiae deletion strains, locus YPL106C, strain sse1, active compounds read low 0.505 | S. cerevisiae deletion strains, locus YPL240C, strain hsp82, active compounds read low 0.697 | S. cerevisiae deletion strains, locus YPL256C, strain CLN2, active compounds read low 0.682 | S. cerevisiae deletion strains, locus YPR119W, strain clb2, active compounds read low 0.799 | S. cerevisiae deletion strains, locus YPR163C, strain tif3, active compounds read low 0.817 | S. cerevisiae deletion strains, locus YPR167C, strain met16, active compounds read low 0.773 | S. cerevisiae deletion strains, strain wtn01, active compounds read low 0.812 | S. cerevisiae strains, strain wild type, active compounds read low 0.458
